In the library only some 2.2% were active in any assay of this set; here they are far more common.
HEK293 tox: cytotoxicity in counter-screen for GLP-1R inverse agonists | 0.13% of 410,000 active | AID 624418 | HEK293 cAMP-luciferase reporter cells, luminescence, 24 h | Potency, µM (top dose mostly 38.3 µM), for the others: at the highest dose activity change, negative = inhibition, hits mostly inhibitors;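 also: loss of luciferase light is scored as toxicity; potency is read from the fitted curve at half-maximal effect; % is scaled to controls: 0 for no effect and ±100 for the full control effect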
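Here, cytotoxicity is scored as loss of luminescence. The MLSMR collection was tested on cells seeded in medium containing 10% Nu serum, with a 24 hr compound exposure preceded by 12 hours of culture.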
GLP1R inv ag: GLP-1 receptor (human) inverse agonism; P43220; HEK293 GLP-1R CRE-luciferase, luminescence, 24 h; GLP-1R form is constitutively active; Potency, µM (titrated, usually from 38.3 µM), for the others: top-dose activity change, negative = inhibition, usual class: inhibitors; 1.6% of 410,000 active; also: potency is read from the fitted curve at half-maximal effect; % is scaled to controls: 0 for no effect and ±100 for the full control effect; nearly all actives have a fitted effect of over 55% in size
Target sequence (P43220 whole entry, looked up): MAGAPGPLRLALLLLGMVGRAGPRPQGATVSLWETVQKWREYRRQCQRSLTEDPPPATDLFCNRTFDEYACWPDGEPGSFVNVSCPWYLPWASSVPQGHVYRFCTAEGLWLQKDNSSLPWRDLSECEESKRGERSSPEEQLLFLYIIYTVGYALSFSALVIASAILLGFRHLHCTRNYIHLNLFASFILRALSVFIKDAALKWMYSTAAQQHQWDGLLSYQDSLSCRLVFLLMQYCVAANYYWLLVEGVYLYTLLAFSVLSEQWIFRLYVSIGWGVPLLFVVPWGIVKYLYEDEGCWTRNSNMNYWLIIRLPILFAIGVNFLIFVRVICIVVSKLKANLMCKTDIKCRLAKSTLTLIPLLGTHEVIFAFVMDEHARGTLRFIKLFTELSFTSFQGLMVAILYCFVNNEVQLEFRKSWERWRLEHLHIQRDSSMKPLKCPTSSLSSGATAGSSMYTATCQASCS
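Seeding at 200 cells/uL, 12 h culture, 24 hr compound treatment, then luciferase reagent and a luminescence read; cells are HEK293 stably expressing a constitutively active GLP-1R plus cAMP-responsive luciferase.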
CCT chaperon mod: modulators of cytosolic chaperonin (CCT/TRiC) activity | purified chaperonin ATPase assay, HTRF ADP detection, 30 min | activity change, % (test concentration not listed), hits read low | 0.3% of 360,000 active; in the data active = activity change below about -30%; also: % is scaled to controls: 0 for no effect and ±100 for the full control effect
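We incubate TRiC, 40 or 20 nM final, with library compounds at 76 uM and 10 uM ATP for 30 min at 37 °C. ADP formed is detected with Transcreener HTRF reagents after 30 min at room temperature.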
MmCpn inh: blocks the Methanococcus maripaludis chaperonin Mm-Cpn | purified Mm-Cpn ATPase, ADP Transcreener TR-FRET | Potency, µM (doses to about 76.9 µM), inactives show at the top dose activity, negative = inhibition, hits mostly inhibitors | 0.031% of 330,000 active; also: potency is read from the fitted curve at half-maximal effect; % is scaled to controls: 0 for no effect and ±100 for the full control effect; nearly all actives have a fitted effect of over 80% in size
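Reaction buffer contained 30 mM Tris pH 7.4, 100 mM KCl, 5 mM MgCl2 and 1 mM DTT. Mm-CPN (25 nM final) hydrolysed 10 uM ATP over 30 min at 37°C; ADP was read by HTRF.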
GLP1R ag: activates the human GLP-1 receptor | 0.007% of 380,000 active | HEK293 GLP-1R CRE-luciferase, luminescence, 4-6 h; cells express a hypersensitive GLP-1R form | P43220 | AID 624172 | Potency, µM (doses to about 45.6 µM), for inactives: at the highest dose activation, hits mostly activators; also: potency is read from the fitted curve at half-maximal effect; % of control where 0% means no effect
uPA generation: cell surface uPA generation inhibition; cell surface uPA generation assay, qHTS; Potency, µM (highest dose often 38.3 µM), for the others: at the highest dose activity change, negative = inhibition, actives largely listed as inhibitors; 0.31% of 330,000 active; active = well fitted inhibition curve with a large enough effect; inconclusive = small, poorly fitted or top-dose-only effect; inactive = no such curve, though single readings can be large or run the other way; tested in mouse RAW 264.7 cells; also: potency is read from the fitted curve at half-maximal effect; % is scaled to controls: 0 for no effect and ±100 for the full control effect; nearly all actives have a fitted effect of over 55% in size
The depositor's hits bear a star; ? = inconclusive; . = not tested or not shown; ! = not confirmed by another sample; [ ] = another dose, or the depositor's remark. Unless noted, calls follow the shape of the dose curve; as a rule, active = well fitted curve in the direction sought with a large enough effect; inconclusive = small, poorly fitted or top-dose-only effect, or another doubt; inactive = no such curve, though single readings can be large; an effect the other way counts as inactive or inconclusive.

SMILES	HEK293 tox	GLP1R inv ag	CCT chaperon mod	MmCpn inh	GLP1R ag	uPA generation
CCn1cc(S(=O)(=O)c2cccc(C)c2)c(=O)c2cc(F)c(N3CCN(c4ccccc4)CC3)cc21	-3.1%	-17.7%	.	.	.	.
CCN(CC)c1ccc(NC(=O)CN(C)Cc2cccs2)cc1	-1.5%	11.2µM*	-1.2	-2.2%	13.9%	0.7%
Cc1cc(C)cc(-n2c(SCC(=O)Nc3ccccc3)nc3c(oc4ccccc43)c2=O)c1	4.8%	16.2%	.	.	.	.
CCOC(=O)[C@]12CCCC=C1N(CCc1ccc(OC)c(OC)c1)C(=O)[C@H](CC(=O)NCCCCc1ccccc1)C2	-26.9%	10µM*	.	.	.	.
O=C(NC1CC1)c1cccc(NC(=O)c2cc(S(=O)(=O)N3CCOCC3)ccc2Cl)c1	-1.1%	-6.7%	-32.0*	-1.2%	13.1%	6.2%
Cc1c(C(=O)N(Cc2ccc(N(C)C)cc2)CC2CCCO2)oc2ccc(Br)cc12 (stereo not drawn)	-6.5%	-0.4%	.	.	.	.
CCOC(=O)c1cnc(-n2nc(C)cc2C)nc1NCc1ccccc1	?	3.55µM*	-0.8	-0.1%	-1.9%	-8.9%
CC(=O)c1ccc(N2C(=O)N(Cc3cccc(C(F)(F)F)c3)c3ccccc3S2(=O)=O)cc1	-10.3%	10µM*	.	.	-10.8%	.
CC/C=C/C(=O)N1CC2(CC(c3cccc(NC(=O)CC(c4ccccc4)c4ccccc4)c3)=NO2)C[C@@H]1C(N)=O (stereo partly drawn)	-12.7%	?	-33.2*	1.8%	3.2%	-2.6%
CCC(C)(C)c1ccc(CC(C)CN2C[C@@H](C)O[C@@H](C)C2)cc1 (stereo partly drawn)	.	.	.	.	-1.7%	.
O=C1c2ccccc2C2(c3cc(C(F)(F)F)cc(C(F)(F)F)c3)NCCN12 (stereo not drawn)	-14.7%	10µM*	-2.2	1.2%	20.4%	6.5%
CC(C)(C)OC(=O)NCCCC[C@H](NC(=O)c1nc[nH]c1C(=O)N[C@@H](CCCCNC(=O)OC(C)(C)C)C(=O)OC(C)(C)C)C(=O)OC(C)(C)C	-2.9%	?	1.5	-0.9%	-4.5%	-1.9%
CCc1ccc(OCC(=O)NCCN(C)C)c(Br)c1	8.7%	10µM*	-1.8	1.5%	11.2%	3.5%
CCOc1ccc(N(CC)C(=O)c2cc3c(s2)-c2ccc(Cl)cc2SC3)cc1	2.7%	3.6%	.	.	.	.
CC(=O)c1nn(-c2ccccc2)cc1C(=O)c1cccc(Br)c1	0.6%	3.8%	0.5	-9.6%	-1.6%	8.4%
Cc1ccc(SCC(=O)Nc2ccccc2N2CCOCC2)cc1	3.4%	7.94µM*	0.0	2.2%	11.3%	-11.2%
CN1/C(=C\C(=O)Nc2ccc(Cl)cc2)C(C)(C)c2ccccc21	-26.0%	10µM*	-2.9	-6.8%	17.1%	1.2%
C=CCn1c(SCC(=O)Nc2c(C)n(C)n(-c3ccccc3)c2=O)nc2sc(C)c(C)c2c1=O	-3.1%	4.4%	-3.0	-11.0%	9.5%	.
CCCCC(=O)OC1=C(C(=O)c2ccccc2)N(CCC)S(=O)(=O)c2ccccc21	-24.6%	11.2µM*	.	.	.	.
CC1=CC(C)(C)Nc2ccc(C)cc21	-17.8%	0.0%	0.5	-0.1%	-11.7%	4.5%
CC(C)OCCCNC(=O)c1cc2c(-c3ccc(Cl)cc3)nn(C)c2s1	1.1%	2.8%	.	.	.	.
O=C(Nc1ccc(Cl)c(S(=O)(=O)N2CCOCC2)c1)c1ccc2c(c1)OCO2	-17.4%	11.2µM*	0.9	-0.6%	0.5%	-8.1%
COc1ccc(-c2cc(C(=O)Nc3c(Cl)cccc3Cl)no2)cc1OC	1.5%	22.9%	.	.	.	.
CCC(NS(=O)(=O)c1cn(C)nc1C)c1ccccc1 (stereo not drawn)	-1.9%[7.66 µM]	?	-30.9*	3.4%	6.1%	3.2%
O=C(c1cccc(Br)c1)c1cn(-c2ccccc2)nc1C(=O)c1ccccc1	7.1%	3.55µM*	-19.8	-2.1%	-0.2%	-2.6%
CCOC(=O)c1ccc(CN(Cc2ccccc2C)S(=O)(=O)c2ccc(F)c(C)c2)cc1	8.8%	?	.	.	.	.
CCc1ccc(NC(=O)Nc2cn(C)c(=O)c3ccccc23)cc1	8.3%	-12.2%	.	.	.	.
CCOC(=O)c1cc(-c2ccccc2)n(-c2cccc(C(=O)Nc3ccc(F)c(F)c3)c2)c1C	-14.3%	?	.	.	.	.
COc1ccc(C)cc1S(=O)(=O)N(CC(=O)O)c1ccc(F)cc1	-5.3%	2.6%	-33.3*	.	-8.7%	0.8%
